Measurements taken from the supplement of paper PMC6853941.
Where a name gives a salt, the structure may show the parent alone. A number with no mark means an inactive call.

System: MCF10A
Assay: perturbation Mahalanobis distance of morphological profile vs DMSO controls (Mahalanobis distance (SD units)); higher = stronger morphological change, active = 7 or more
Settings: 72 h
Description: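 MCF10A cells were seeded onto drugs dispensed acoustically into 384-well plates, using one dose per drug chosen from its human peak plasma concentration, and incubated for 72 h at 37 °C. Cells were stained for DNA, tubulin and mitochondria and imaged; 78 CellProfiler features were extracted, plate-normalised and compared with DMSO wells.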

[1] = screen batch: Batch1_Mahalanobis_Distance
[2] = screen batch: Batch2_Mahalanobis_Distance

| SMILES | perturbation Mahalanobis distance [1] | perturbation Mahalanobis distance [2] |
| --- | --- | --- |
| CN(C)C(=N)N=C(N)N [Metformin] (38.4 µM) | 1.76 | 1.8 |
| NCCCC(N)(C(=O)O)C(F)F (configuration not stated) [Eflornithine] (319.5 µM) | 2.24 | 2.74 |
| COc1cc(C(=O)NCc2ccc(OCCN(C)C)cc2)cc(OC)c1OC [Trimethobenzamide] (257.426.762 µM) | 2.9 | 5.46 |
| NC[C@@H]1O[C@H](O[C@H]2[C@@H](O)[C@H](O[C@@H]3[C@@H](O)[C@H](N)C[C@H](N)[C@H]3O[C@H]3O[C@H](CO)[C@@H](O)[C@H](O)[C@H]3N)O[C@@H]2CO)[C@H](N)[C@@H](O)[C@@H]1O [Paromomycin] (332.3 µM) | 4.01 | – |
| N[C@@H]1CONC1=O [D-Cycloserine] (98 µM) | 7.56 (active) | 9.13 (active) |
| N=C(N)c1ccc(OCCCCCOc2ccc(C(=N)N)cc2)cc1 [Pentamidine] (7.4 µM) | 7.67 (active) | 9.96 (active) |
| Cn1nnc2c(C(N)=O)ncn2c1=O [Temozolomide] (70.6 µM) | 3.51 | 2.12 |
| CC(C)(C#N)c1cc(Cn2cncn2)cc(C(C)(C)C#N)c1 [Anastrozole] (0.51 µM) | 3.5 | 3.49 |
| N[C@@H](CC(=O)N1CCn2c(nnc2C(F)(F)F)C1)Cc1cc(F)c(F)cc1F [Sitagliptin] (4.8 µM) | 2.76 | 2.49 |
| CC(C)NCC(O)c1ccc(O)c(O)c1 (configuration not stated) [Isoproterenol] (11.8 µM) | 3.12 | 4.76 |
| Cc1oncc1C(=O)Nc1ccc(C(F)(F)F)cc1 [Leflunomide] (333.1 µM) | – | 2.68 |
| CCCc1nc(C(C)(C)O)c(C(=O)OCc2oc(=O)oc2C)n1Cc1ccc(-c2ccccc2-c2nn[nH]n2)cc1 [Olmesartan Medoxomil] (8.1 µM) | 2.22 | 1.74 |
| OCCN(CCO)c1nc(N2CCCCC2)c2nc(N(CCO)CCO)nc(N3CCCCC3)c2n1 [Dipyridamole] (19.8 µM) | 2.41 | 3.01 |
| CCCc1cc(=O)[nH]c(=S)[nH]1 [Propylthiouracil] (90 µM) | 2.49 | 2.52 |
| CC(=O)O[C@@]12CO[C@@H]1C[C@H](O)[C@@]1(C)C(=O)[C@H](O)C3=C(C)[C@@H](OC(=O)[C@H](O)[C@@H](NC(=O)OC(C)(C)C)c4ccccc4)C[C@@](O)([C@@H](OC(=O)c4ccccc4)[C@H]21)C3(C)C [Docetaxel] (22.7 µM) | – | 2.26 |
| CC1=NS(=O)(=O)c2cc(Cl)ccc2N1 [Diazoxide] (86.7 µM) | 2.69 | – |
| CNNCc1ccc(C(=O)NC(C)C)cc1 [Procarbazine] (13.6 µM) | 2.07 | 2.28 |
| c1ccc([C@H]2CN3CCSC3=N2)cc1 [Levamisole] (11.7 µM) | 2.32 | 2.52 |
| O=C1CCc2ccc(OCCCCN3CCN(c4cccc(Cl)c4Cl)CC3)cc2N1 [Aripiprazole] (3.3 µM) | 2.24 | 2.92 |
| CC(=O)S[C@@H]1CC2=CC(=O)CC[C@]2(C)[C@H]2CC[C@@]3(C)[C@@H](CC[C@@]34CCC(=O)O4)[C@H]12 [Spironolactone] (3 µM) | 3.75 | 5.83 |
| COc1cnc(NS(=O)(=O)c2ccc(N)cc2)nc1 [Sulfameter] (322.8 µM) | 6.64 | 3.67 |
| O=C(Nc1ncc([N+](=O)[O-])s1)c1ccccc1O [Tizoxanide] (48.8 µM) | – | 3 |
| COc1cc2ncnc(Nc3ccc(F)c(Cl)c3)c2cc1OCCCN1CCOCC1 [Gefitinib] (34.7 µM) | – | 3.28 |
| NC(=O)NO [Hydroxyurea] (650 µM) | – | 15.4 (active) |
| CC[N+](C)(C)Cc1ccccc1Br [Bretylium Tosylate] (84.1 µM) | 2.48 | 2.83 |
| OC(CCN1CCCCC1)(c1ccccc1)C1CCCCC1 (configuration not stated) [Trihexyphenidyl] (3.3 µM) | 1.96 | 2.42 |
| CN/C(=C\[N+](=O)[O-])NCCSCc1csc(CN(C)C)n1 [Nizatidine] (7.5 µM) | 2.51 | 2.13 |
